# Laboratory results as given in PubChem BioAssay (NCATS).
# Results filed as inconclusive are left out. A call without a number means that no potency is given here. Unmarked numbers belong to inactive results. Activity calls are given as the source filed them. The call rests on the fitted dose curve; in most records, active means well fitted curve in the direction sought with a large enough effect; inconclusive means small, poorly fitted or top-dose-only effect, or another doubt; inactive means no such curve, though single readings can be large; an effect the other way counts as inactive or inconclusive.
# Key:
# CRL-7250 = normal cell line; assay: Cytotoxic Profiling of Annotated Libraries Using Quantitative High-Throughput Screening (AID 1296008); settings: Five cell lines viability, CellTiter-Glo ATP luminescence, 48-72 h; max response: stronger effect = lower value; further: nearly all actives have a fitted effect of over 60% in size
# Summary of the method: (§1)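 Compounds were pin-transferred onto cells and incubated 48 or 72 hr at 37 degree Celsius, 95% humidity. CellTiter-Glo was added, plates sat 10 min at room temperature, then ATP-coupled luminescence was imaged as the viability read-out.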
# HEK293 = assay: as above; settings: Five cell lines viability, CellTiter-Glo ATP luminescence, 48-72 h; max response: stronger effect = lower value
# Summary of the method: as §1
# HaCat [1] = assay: as above; settings: Five cell lines viability, CellTiter-Glo ATP luminescence, 48-72 h; max response: stronger effect = lower value
# Summary of the method: as §1
# KB-3-1 = assay: as above; settings: Five cell lines viability, CellTiter-Glo ATP luminescence, 48-72 h; max response: stronger effect = lower value
# Summary of the method: as §1
# NIH3T3 [2] = assay: as above; settings: Five cell lines viability, CellTiter-Glo ATP luminescence, 48-72 h; max response: stronger effect = lower value
# Summary of the method: as §1
# HACAT [3] = assay: qHTS assay to identify novel small-molecules to repurpose for Merkel cell carcinoma treatment (AID 1296009); settings: MCC and control cell lines, CellTiter-Glo viability, 72 h; at 44.8 µM (top of the series) unless noted; further: nearly all actives have a fitted effect of over 60% in size
# Summary of the method: (§2)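 Cells exposed to NPC (8-point) and MIPE (11-point) compound dilutions for 72 hr at 37 degree celsius; viability read by CellTiter-Glo luminescence, normalized to no-cell and DMSO in-plate controls.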
# NIH3T3 [4] = assay: as above; settings: MCC and control cell lines, CellTiter-Glo viability, 72 h; at 44.8 µM (top of the series) unless noted
# Summary of the method: as §2
# C33A = assay: Primary qHTS to identify gynecologic anti-cancer compounds using libraries of approved drugs and bioactive compounds (AID 1345084); settings: Gynecologic cancer cell panel viability, ATPlite luminescence, 48 h; series mostly up to 57.5 µM; further: nearly all actives have a fitted effect of over 55% in size; further: potency means the concentration at half of the fitted maximal effect
# Summary of the method: (§3)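 Five-concentration response, 48 h; readout is ATP-driven luciferase luminescence.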
# CASKI = assay: as above; settings: Gynecologic cancer cell panel viability, ATPlite luminescence, 48 h; series mostly up to 57.5 µM
# Summary of the method: as §3
# Es-2 = assay: as above; settings: Gynecologic cancer cell panel viability, ATPlite luminescence, 48 h; series mostly up to 57.5 µM
# Summary of the method: as §3
# HeLa = assay: as above; settings: Gynecologic cancer cell panel viability, ATPlite luminescence, 48 h; series mostly up to 57.5 µM
# Summary of the method: as §3
# Hek293T = assay: as above; settings: Gynecologic cancer cell panel viability, ATPlite luminescence, 48 h, control line for the selectivity index; series mostly up to 57.5 µM
# Summary of the method: as §3
# JEG-3 = assay: as above; settings: Gynecologic cancer cell panel viability, ATPlite luminescence, 48 h; series mostly up to 57.5 µM
# Summary of the method: as §3
# CAOV3 = assay: as above; settings: Gynecologic cancer cell panel viability, ATPlite luminescence, 48 h; series mostly up to 57.5 µM
# Summary of the method: as §3
SMILES,max response (CRL-7250) [%],max response (HEK293) [%],outcome (HaCat [1]),max response (KB-3-1) [%],outcome (NIH3T3 [2]),outcome (HACAT [3]),outcome (NIH3T3 [4]),Potency (C33A),outcome (CASKI),Potency (Es-2),Potency (HeLa),Potency (Hek293T),Potency (JEG-3),outcome (CRL-7250),Potency (CAOV3),max response (NIH3T3 [2]) [%],outcome (KB-3-1)
C=C(C(=O)O)C1CC(OC(=O)CC(C)CC)C2(C)CCCC(=C)C2C1 (centres undefined),4.7,4.07,inactive,2.84,inactive,inactive,inactive,inactive,inactive,inactive,inactive,inactive,inactive,–,–,–,–
CC(C)(O)C1CC=C(C(=O)OC[C@H]2O[C@@H](OC(=O)C3=CCC(C(C)(C)O)CC3)[C@H](O)[C@@H](O)[C@@H]2O)CC1 (some centres undefined),3.51,1.77,inactive,9.42,inactive,inactive [at 17.4 µM],inactive [at 17.4 µM],inactive,inactive,inactive,inactive,inactive,inactive,–,–,–,–
CC1=C2CC(O)(C(C)(C)O)C(O[C@@H]3O[C@H](CO)[C@@H](O)[C@H](O)[C@H]3O)CC(C)C2CC1=O (some centres undefined),2.9,-24.8,inactive,7.73,inactive,inactive [at 17.4 µM],inactive [at 17.4 µM],inactive,inactive,inactive,inactive,inactive,inactive,–,–,–,–
C/C(=C\CCC(C)(C)O)CCO[C@@H]1O[C@H](CO[C@@H]2O[C@@H](C)[C@H](O)[C@@H](O)[C@H]2O)[C@@H](O)[C@H](O)[C@H]1O,–,-3.15,inactive,4.26,inactive,inactive [at 17.4 µM],inactive [at 17.4 µM],–,inactive,inactive,inactive,inactive,inactive,inactive,inactive,–,–
CN[C@H](CNC(=O)N1CCC[C@@H]([C@@H](OCCNC(=O)OC)c2cccc(Cl)c2)C1)C[C@H]1CCCOC1,-5.16,0.31,inactive,1.87,inactive,inactive,inactive,inactive,inactive,inactive,inactive,inactive,inactive,–,–,–,–
CC(C)c1ccc2c(c1)C(O)CC1C(C)(CO)CCCC21C (centres undefined),-14,-7.86,inactive,9.46,–,inactive,–,inactive,inactive,inactive,inactive,inactive,inactive,–,inactive,-1.6,–
CC(=O)/C=C/[C@H]1[C@](C)(O)[C@@H](O)[C@H](O)C2C(C)(C)CCC[C@@]21C (some centres undefined),-11.3,-5.03,inactive,-3.39,inactive,inactive,inactive,–,–,inactive,–,–,–,–,inactive,–,–
O=C(O)CC(CCc1ccccc1)OC1OC(CO)C(O)C(O)C1O (centres undefined),-6.12,-5.21,inactive,–,inactive,inactive,inactive,inactive,inactive,inactive,inactive,–,inactive,–,–,–,inactive
C=C1C(O)CC2C(C(=O)O)=COC(OC3OC(CO)C(O)C(O)C3OC(=O)/C=C\c3ccc(O)cc3)C12 (centres undefined),0.287,-11.5,inactive,0.941,inactive,inactive [at 17.4 µM],inactive [at 17.4 µM],–,inactive,inactive,inactive,inactive,inactive,–,inactive,–,–
O=C(O)C1(c2ccc(-c3ccc(Cl)c(Cl)c3)c(F)c2)CC1,2.78,-11.7,inactive,-5.77,inactive,inactive,inactive,inactive,inactive,inactive,inactive,inactive,inactive,–,–,–,–
CC1=C[C@H]2[C@@H](CC1=O)[C@H](C)C[C@H](O)[C@H]2C(C)C,-22.7,-24.5,inactive,-6.12,–,inactive,–,inactive,inactive,inactive,inactive,inactive,inactive,–,inactive,-7.42,–
CC(=O)c1c(C)cccc1O[C@@H]1O[C@H](CO)[C@@H](O)[C@H](O)[C@H]1O,1.88,-3.42,inactive,7.75,inactive,inactive,inactive,inactive,inactive,inactive,inactive,inactive,inactive,–,–,–,–
N#Cc1cccc(-c2c[nH]c3ncnc(N4CCOCC4)c23)c1,–,-6.95,inactive,-3.64,inactive,inactive,inactive,–,inactive,inactive,inactive,inactive,inactive,inactive,inactive,–,–
CC1(C(=O)O)CCCC2(C)C3CCC4CC3(CCC12)CC4C(=O)O (centres undefined),–,1.27,inactive,6.21,inactive,inactive,inactive,inactive,inactive,inactive,inactive,inactive,inactive,inactive,–,–,–
C=C1CC[C@H]2[C@@](C)(CCC(OC3OC(CO)C(O)C(O)C3O)[C@@]2(C)CO)C1C(=O)CC1=CCOC1=O (some centres undefined),–,-9.97,inactive,–,inactive,inactive [at 17.4 µM],inactive [at 17.4 µM],inactive,inactive,inactive,inactive,inactive,inactive,inactive,–,–,inactive
CC(=O)OC12CC(C)C(OC(=O)c3ccccc3)C1/C=C(/C)C(OC(=O)c1ccccc1)CC(=O)C(C)(C)/C=C/C(C)C2=O (centres undefined),-26.4,-14.7,inactive,–,–,inactive [at 17.4 µM],–,inactive,inactive,2.82 µM (active),inactive,inactive,–,–,inactive,1.94,inactive
CCOc1ccc(-c2nn3ncccc3c2-c2ccc(S(C)(=O)=O)cc2)cc1,-7.67,-11.9,inactive,2.36,–,inactive,–,inactive,inactive,inactive,inactive,inactive,–,–,inactive,3.39,–
C=CC(C)(C)C12Nc3c(ccc4c3OC(C)(C)C=C4)C1(O)CC1C(=O)N3CCCC3C(=O)N12 (centres undefined),0.0002,-7.42,inactive,–,inactive,inactive [at 17.4 µM],inactive [at 17.4 µM],inactive,inactive,inactive,inactive,inactive,inactive,–,–,–,inactive
Cc1oc2nc3c(c(NC(=O)CN4CCCC4=O)c2c1C)CCCC3,3.82,-1.01,inactive,8.69,inactive,inactive,inactive,inactive,inactive,inactive,inactive,inactive,inactive,–,–,–,–
CC(C)=CCC[C@](C)(O[C@@H]1O[C@H](CO[C@@H]2O[C@@H](CO)[C@H](O)[C@H]2O)[C@@H](O)[C@H](O)[C@H]1O)[C@H]1CC[C@]2(C)[C@@H]1[C@H](O)C[C@@H]1[C@@]3(C)CC[C@H](O[C@@H]4O[C@H](CO)[C@@H](O)[C@H](O)[C@H]4O[C@@H]4O[C@H](CO)[C@@H](O)[C@H](O)[C@H]4O)C(C)(C)[C@@H]3CC[C@]12C,2.09,-3.56,inactive,–,–,inactive [at 17.4 µM],–,inactive,inactive,inactive,inactive,inactive,inactive,–,inactive,-28.7,inactive
COc1cnc(-c2ccc(Cn3c(CC(C)(C)C(=O)O)c(SC(C)(C)C)c4cc(OC[C@@H]5Cc6ccccc6N5C(C)=O)ccc43)cc2)nc1,-2.77,-2.16,inactive,-12.4,–,inactive,–,inactive,inactive,inactive,inactive,inactive,inactive,–,inactive,-14.7,–
O=C1OC(c2ccc(O)cc2)C(O)=C1Cc1ccccc1 (centres undefined),3.91,0.741,inactive,–,–,inactive,–,inactive,inactive,inactive,inactive,inactive,inactive,–,inactive,4.9,inactive
OCC1OC(Oc2cc(O)cc(/C=C/c3ccc(OC4OC(CO)C(O)C(O)C4O)cc3O)c2)C(O)C(O)C1O (centres undefined),–,3.22,inactive,5.55,–,inactive [at 17.4 µM],–,inactive,inactive,inactive,inactive,inactive,inactive,inactive,inactive,0.921,–
CC1(C)CCC[C@@]2(C)[C@H]1[C@H](O)C=C(CO)[C@]2(O)CO,-0.0206,-0.502,inactive,6.19,–,inactive,–,inactive,inactive,inactive,inactive,inactive,inactive,–,inactive,-5.75,–
COc1cc(/C=C/C(=O)O[C@@H]2C[C@](O)(C(=O)O)C[C@@H](O)[C@H]2O)ccc1O,-5.29,-0.759,inactive,–,–,inactive,–,inactive,inactive,inactive,inactive,inactive,inactive,–,inactive,1.32,inactive
CC1(C)CC[C@]2(C(=O)O)CC[C@]3(C)C(=CCC4[C@@]5(C)C[C@@H](O)[C@H](O)[C@@](C)(CO)C5[C@H](O)C[C@]43C)[C@@H]2C1 (some centres undefined),–,-6.35,inactive,–,–,inactive [at 17.4 µM],–,inactive,inactive,inactive,inactive,inactive,inactive,inactive,inactive,0.343,inactive
CC(NC(=O)[C@H](Cc1ccccc1)NC(=O)OCc1ccccc1)C(=O)CF (some centres undefined),–,-1.18,inactive,–,–,inactive,–,inactive,inactive,inactive,inactive,inactive,inactive,inactive,inactive,2.43,inactive
